We go through 7 sequences from paper PMC7862700, “An all-to-all approach to the identification of sequence-specific readers for epigenetic DNA modifications on cytosine”.

What all share (experiment): DAPPL (digital affinity profiling via proximity ligation, sequencing); 10 mM Tris-HCl pH 7.5, 50 mM NaCl, 1 mM DTT, 4% glycerol, room temperature, 30 min; GST-TFs on glutathione beads, 16-mer random dsDNA library, 0.1% formaldehyde crosslink after washing; high values mean tight binding
Holding throughout (conditions): protein: recombinant; tags: N-terminal GST; dsDNA, one strand shown

One test deals with T1, FLI1 (Homo sapiens, UniProt Q01543 1-452).
T1 sequence: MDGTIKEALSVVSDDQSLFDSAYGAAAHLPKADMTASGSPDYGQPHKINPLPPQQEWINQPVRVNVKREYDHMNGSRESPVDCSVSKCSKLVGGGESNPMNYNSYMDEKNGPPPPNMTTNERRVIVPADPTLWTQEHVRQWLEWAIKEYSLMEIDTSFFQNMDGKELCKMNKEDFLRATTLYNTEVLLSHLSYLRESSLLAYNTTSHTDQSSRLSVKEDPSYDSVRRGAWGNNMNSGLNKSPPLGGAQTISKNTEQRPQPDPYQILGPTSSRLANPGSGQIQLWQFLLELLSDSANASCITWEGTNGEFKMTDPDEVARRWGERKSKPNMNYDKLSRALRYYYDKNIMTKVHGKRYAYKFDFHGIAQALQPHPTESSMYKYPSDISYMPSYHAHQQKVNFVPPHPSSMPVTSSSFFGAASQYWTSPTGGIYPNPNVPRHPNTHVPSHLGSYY
The method in brief:
(§1)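 A tag-only sample was pooled with DNA-barcoded human transcription factors that had been expressed in yeast as GST fusions and captured on glutathione beads. The pools were incubated for 30 min at room temperature with 200 nmole of a random double-stranded 16-mer DNA library in Tris/NaCl/DTT/glycerol buffer, then washed, crosslinked with 0.1% formaldehyde, proximity-ligated (BsaI/T4 ligase, 1 h, 37 °C), PCR-amplified and sequenced on an Illumina NextSeq500. Binding signal is each hexamer's read frequency for a factor divided by its frequency for the tag-only sample.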

In the next test the target is T2, ELK1 (Homo sapiens, UniProt P19419 1-428).
T2 sequence: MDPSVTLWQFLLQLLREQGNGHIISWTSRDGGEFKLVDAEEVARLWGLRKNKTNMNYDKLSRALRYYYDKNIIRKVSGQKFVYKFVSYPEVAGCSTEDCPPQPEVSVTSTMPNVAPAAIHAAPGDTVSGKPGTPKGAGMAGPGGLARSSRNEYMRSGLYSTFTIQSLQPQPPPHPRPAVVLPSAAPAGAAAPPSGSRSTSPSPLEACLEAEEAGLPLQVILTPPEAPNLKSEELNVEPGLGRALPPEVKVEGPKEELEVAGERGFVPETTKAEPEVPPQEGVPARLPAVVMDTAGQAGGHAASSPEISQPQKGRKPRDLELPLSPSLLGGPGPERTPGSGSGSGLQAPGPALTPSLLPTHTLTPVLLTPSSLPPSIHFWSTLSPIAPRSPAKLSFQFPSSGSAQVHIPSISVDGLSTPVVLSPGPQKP
The method in brief:
as §1

Another test has as its target T3, GABPA (Homo sapiens, UniProt Q06546 1-454).
T3 sequence: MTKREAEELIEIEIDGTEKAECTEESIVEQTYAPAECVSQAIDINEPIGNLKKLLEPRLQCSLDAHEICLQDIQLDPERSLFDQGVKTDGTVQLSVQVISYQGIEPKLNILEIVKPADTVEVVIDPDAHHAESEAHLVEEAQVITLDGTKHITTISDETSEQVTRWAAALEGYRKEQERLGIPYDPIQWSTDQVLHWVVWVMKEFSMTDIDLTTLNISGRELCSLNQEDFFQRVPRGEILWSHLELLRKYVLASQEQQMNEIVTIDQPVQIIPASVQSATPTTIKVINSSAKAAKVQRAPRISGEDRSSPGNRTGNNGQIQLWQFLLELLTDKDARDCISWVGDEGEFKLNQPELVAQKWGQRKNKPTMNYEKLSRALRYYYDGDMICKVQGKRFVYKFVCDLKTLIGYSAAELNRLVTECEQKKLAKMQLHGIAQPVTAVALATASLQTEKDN
Summed up: as §1

Another test deals with T4, ERG (Homo sapiens, UniProt P11308 1-479).
T4 sequence: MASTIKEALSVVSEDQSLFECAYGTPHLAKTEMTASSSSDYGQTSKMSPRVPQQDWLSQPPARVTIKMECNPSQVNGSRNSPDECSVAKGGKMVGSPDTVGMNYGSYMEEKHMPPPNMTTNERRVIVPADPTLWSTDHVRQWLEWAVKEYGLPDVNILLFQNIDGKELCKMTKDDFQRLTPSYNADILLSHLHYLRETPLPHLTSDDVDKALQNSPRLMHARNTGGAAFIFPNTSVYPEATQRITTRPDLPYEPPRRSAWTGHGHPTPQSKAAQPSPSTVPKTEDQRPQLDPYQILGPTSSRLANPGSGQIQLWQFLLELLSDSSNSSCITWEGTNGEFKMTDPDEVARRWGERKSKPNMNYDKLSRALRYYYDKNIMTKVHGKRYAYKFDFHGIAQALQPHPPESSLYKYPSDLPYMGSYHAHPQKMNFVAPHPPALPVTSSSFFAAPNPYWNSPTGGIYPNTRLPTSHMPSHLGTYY
Summed up: as §1

A further test has as its target ELF1 (Homo sapiens, UniProt P32519 1-619). Summed up: as §1
In the next test the target is T5, EHF (Homo sapiens, UniProt Q9NZC4 1-300).
T5 sequence: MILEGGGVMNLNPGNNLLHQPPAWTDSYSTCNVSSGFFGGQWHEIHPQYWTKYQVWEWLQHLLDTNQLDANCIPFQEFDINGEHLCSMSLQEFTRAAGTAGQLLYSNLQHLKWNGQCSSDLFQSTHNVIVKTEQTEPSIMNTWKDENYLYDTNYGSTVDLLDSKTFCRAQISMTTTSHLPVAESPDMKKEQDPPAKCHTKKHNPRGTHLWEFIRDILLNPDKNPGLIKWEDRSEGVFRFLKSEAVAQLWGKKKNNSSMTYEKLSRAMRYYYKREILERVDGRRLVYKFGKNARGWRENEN
The method in brief:
as §1

The target of another test is SPI1 (Homo sapiens, UniProt P17947 1-270). Summed up: as §1
In a further test the target is SPIB (Homo sapiens, UniProt Q01892 1-262). Summed up:
as §1

For another test, the target named is T6, ELK3 (Homo sapiens, UniProt P41970 1-407).
T6 sequence: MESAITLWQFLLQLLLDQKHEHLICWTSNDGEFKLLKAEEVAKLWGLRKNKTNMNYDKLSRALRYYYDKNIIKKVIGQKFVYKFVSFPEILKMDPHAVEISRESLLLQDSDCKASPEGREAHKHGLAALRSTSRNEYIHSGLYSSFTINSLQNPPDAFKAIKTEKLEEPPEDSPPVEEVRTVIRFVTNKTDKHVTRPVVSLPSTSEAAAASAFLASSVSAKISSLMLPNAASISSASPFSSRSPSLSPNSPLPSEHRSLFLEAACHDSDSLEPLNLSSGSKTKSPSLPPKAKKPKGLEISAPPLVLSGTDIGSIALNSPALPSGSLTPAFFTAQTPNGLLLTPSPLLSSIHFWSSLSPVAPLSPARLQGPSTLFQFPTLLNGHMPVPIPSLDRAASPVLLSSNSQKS
The method in brief:
as §1

Sequence of ELF1 (P32519 whole entry): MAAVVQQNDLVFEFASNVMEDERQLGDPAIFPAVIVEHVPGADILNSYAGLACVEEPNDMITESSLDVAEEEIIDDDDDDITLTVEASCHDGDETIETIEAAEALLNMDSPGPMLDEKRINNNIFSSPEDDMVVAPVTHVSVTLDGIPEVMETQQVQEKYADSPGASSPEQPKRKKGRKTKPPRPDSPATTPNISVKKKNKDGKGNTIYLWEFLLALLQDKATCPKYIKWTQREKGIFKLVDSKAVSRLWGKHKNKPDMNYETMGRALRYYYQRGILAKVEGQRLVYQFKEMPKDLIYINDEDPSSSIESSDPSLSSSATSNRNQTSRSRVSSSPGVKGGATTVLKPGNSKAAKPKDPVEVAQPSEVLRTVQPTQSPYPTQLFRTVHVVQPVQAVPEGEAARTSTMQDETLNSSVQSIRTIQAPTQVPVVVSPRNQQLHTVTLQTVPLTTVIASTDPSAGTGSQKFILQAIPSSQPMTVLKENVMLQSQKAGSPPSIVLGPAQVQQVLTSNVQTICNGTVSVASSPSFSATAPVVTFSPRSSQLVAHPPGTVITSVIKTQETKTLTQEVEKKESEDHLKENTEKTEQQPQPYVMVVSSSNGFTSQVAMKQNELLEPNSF
Sequence of SPIB (Q01892 whole entry): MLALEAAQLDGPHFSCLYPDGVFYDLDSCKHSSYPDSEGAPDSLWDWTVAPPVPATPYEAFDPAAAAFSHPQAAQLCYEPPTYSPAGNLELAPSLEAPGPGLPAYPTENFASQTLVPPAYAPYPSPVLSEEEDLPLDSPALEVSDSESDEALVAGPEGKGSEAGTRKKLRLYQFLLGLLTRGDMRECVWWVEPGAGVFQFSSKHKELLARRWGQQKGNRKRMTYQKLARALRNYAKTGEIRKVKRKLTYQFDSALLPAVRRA

As for TACGGC, the binding signal in the test with FLI1 is 1.18 fold enrichment (6-mer frequency, TF over GST control); with ELK1, 1.25 fold enrichment (6-mer frequency, TF over GST control); with GABPA, 1.23 fold enrichment (6-mer frequency, TF over GST control); with ERG, 1.24 fold enrichment (6-mer frequency, TF over GST control); in the test with ELF1 it was 1.18 fold enrichment (6-mer frequency, TF over GST control); with EHF it was 1.2 fold enrichment (6-mer frequency, TF over GST control). The binding signal with SPI1 is 1.18 fold enrichment (6-mer frequency, TF over GST control); in the test with SPIB it was 1.25 fold enrichment (6-mer frequency, TF over GST control); with ELK3, 1.16 fold enrichment (6-mer frequency, TF over GST control).
Turning to AACTAT, the binding signal in the test with FLI1 is 1.37 fold enrichment (6-mer frequency, TF over GST control); with ELK1 it was 1.36 fold enrichment (6-mer frequency, TF over GST control); with GABPA, 1.38 fold enrichment (6-mer frequency, TF over GST control); with ERG, 1.36 fold enrichment (6-mer frequency, TF over GST control); with ELF1, 1.29 fold enrichment (6-mer frequency, TF over GST control); with EHF, 1.36 fold enrichment (6-mer frequency, TF over GST control). The binding signal with SPI1 was 1.33 fold enrichment (6-mer frequency, TF over GST control); with SPIB, 1.29 fold enrichment (6-mer frequency, TF over GST control); with ELK3, 1.36 fold enrichment (6-mer frequency, TF over GST control).
For TACTGC, the binding signal was 1.22 fold enrichment (6-mer frequency, TF over GST control) with FLI1; 1.22 fold enrichment (6-mer frequency, TF over GST control) with ELK1; 1.17 fold enrichment (6-mer frequency, TF over GST control) with GABPA; 1.25 fold enrichment (6-mer frequency, TF over GST control) with ERG; 1.24 fold enrichment (6-mer frequency, TF over GST control) with ELF1; 1.3 fold enrichment (6-mer frequency, TF over GST control) in the test with EHF. The binding signal with SPI1 was 1.24 fold enrichment (6-mer frequency, TF over GST control); in the test with SPIB, 1.13 fold enrichment (6-mer frequency, TF over GST control); with ELK3 it was 1.1 fold enrichment (6-mer frequency, TF over GST control).
Consider TTCAGT, for which the binding signal with FLI1 was 1.07 fold enrichment (6-mer frequency, TF over GST control); with ELK1, 1.04 fold enrichment (6-mer frequency, TF over GST control); with GABPA, 1.06 fold enrichment (6-mer frequency, TF over GST control); with ERG, 1.03 fold enrichment (6-mer frequency, TF over GST control); in the test with ELF1, 1.09 fold enrichment (6-mer frequency, TF over GST control); with EHF it was 1.04 fold enrichment (6-mer frequency, TF over GST control). The binding signal with SPI1 is 1.11 fold enrichment (6-mer frequency, TF over GST control); with SPIB, 1 fold enrichment (6-mer frequency, TF over GST control); with ELK3, 1.02 fold enrichment (6-mer frequency, TF over GST control).
Regarding TATATG, the binding signal in the test with FLI1 is 1.28 fold enrichment (6-mer frequency, TF over GST control); with ELK1, 1.38 fold enrichment (6-mer frequency, TF over GST control); in the test with GABPA, 1.3 fold enrichment (6-mer frequency, TF over GST control); with ERG it was 1.36 fold enrichment (6-mer frequency, TF over GST control); with ELF1, 1.43 fold enrichment (6-mer frequency, TF over GST control); with EHF, 1.34 fold enrichment (6-mer frequency, TF over GST control). The binding signal with SPI1 was 1.41 fold enrichment (6-mer frequency, TF over GST control); with SPIB, 1.36 fold enrichment (6-mer frequency, TF over GST control); in the test with ELK3, 1.38 fold enrichment (6-mer frequency, TF over GST control).
Take TGTCTC: the binding signal is 1.31 fold enrichment (6-mer frequency, TF over GST control) with FLI1; 1.31 fold enrichment (6-mer frequency, TF over GST control) in the test with ELK1; 1.31 fold enrichment (6-mer frequency, TF over GST control) with GABPA; 1.23 fold enrichment (6-mer frequency, TF over GST control) with ERG; 1.2 fold enrichment (6-mer frequency, TF over GST control) in the test with ELF1; 1.22 fold enrichment (6-mer frequency, TF over GST control) with EHF. The binding signal was 1.29 fold enrichment (6-mer frequency, TF over GST control) in the test with SPI1; 1.28 fold enrichment (6-mer frequency, TF over GST control) with SPIB; 1.15 fold enrichment (6-mer frequency, TF over GST control) in the test with ELK3.
As for TGCATT, the binding signal with FLI1 was 1.34 fold enrichment (6-mer frequency, TF over GST control); in the test with ELK1, 1.34 fold enrichment (6-mer frequency, TF over GST control); in the test with GABPA it was 1.37 fold enrichment (6-mer frequency, TF over GST control); with ERG it was 1.24 fold enrichment (6-mer frequency, TF over GST control); in the test with ELF1, 1.33 fold enrichment (6-mer frequency, TF over GST control); with EHF, 1.3 fold enrichment (6-mer frequency, TF over GST control). Further, the binding signal was 1.31 fold enrichment (6-mer frequency, TF over GST control) with SPI1; 1.34 fold enrichment (6-mer frequency, TF over GST control) with SPIB; 1.35 fold enrichment (6-mer frequency, TF over GST control) in the test with ELK3.
